Type in all cases: functional
The target of assay [1] is Solute carrier family 2, facilitated glucose transporter member 1 (Homo sapiens) (UniProt P11166). In words: ST_JUDE_LEISH: Cytotoxicity at 2uM final concentration against transgenic Leishmania Mexicana promastigotes LmGLUT1 that are glucose transport deficient and complemented with the human glucose transporter GLUT1. Activity is measured by DNA content using SYBR green in vitro.

The target in assay [2] is Hexose transporter 1 (Plasmodium falciparum) (UniProt O97467). As to the kind of experiment: ST_JUDE_LEISH: Cytotoxicity at 2uM final concentration against transgenic Leishmania Mexicana promastigotes LmPfHT that are glucose transport deficient and complemented with the Plasmodium falciparum hexose transporter. Activity is measured by DNA content using SYBR green in vitro.

Assay [3] has as its target Glucose transporter (Leishmania mexicana) (UniProt O61059). As to the kind of experiment: ST_JUDE_LEISH: Cytotoxicity at 2uM final concentration against transgenic Leishmania Mexicana promastigotes LmGT2 that are glucose transport deficient and complemented with the L. Mexicana glucose transporter 2. Activity is measured by DNA content using SYBR green in vitro.

Sequence of Solute carrier family 2, facilitated glucose transporter member 1 (Homo sapiens) (P11166 whole entry): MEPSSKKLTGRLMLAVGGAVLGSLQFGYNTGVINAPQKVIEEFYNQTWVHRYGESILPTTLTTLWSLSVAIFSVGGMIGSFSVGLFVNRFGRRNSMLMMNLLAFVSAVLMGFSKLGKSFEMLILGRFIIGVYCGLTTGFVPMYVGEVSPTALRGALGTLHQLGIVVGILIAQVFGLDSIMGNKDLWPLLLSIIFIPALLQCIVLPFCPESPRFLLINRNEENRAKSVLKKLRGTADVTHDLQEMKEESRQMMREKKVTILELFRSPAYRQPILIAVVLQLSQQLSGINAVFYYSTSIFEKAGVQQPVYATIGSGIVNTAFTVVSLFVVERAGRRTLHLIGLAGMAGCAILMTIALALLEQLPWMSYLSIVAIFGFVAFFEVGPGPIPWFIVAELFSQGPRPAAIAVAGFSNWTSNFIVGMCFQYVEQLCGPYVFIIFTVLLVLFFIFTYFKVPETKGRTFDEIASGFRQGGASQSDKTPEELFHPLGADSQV

Take `O=C(Cc1ccc(NC(=O)c2ccc(O)c(-c3ccc(Cl)c(Cl)c3)c2)cc1)NCCN1CCCCC1`: the figures for the inhibition in assay [1], in assay [2] and in assay [3] were -0.79%, -0.35% and 0.58%, respectively.

With `COC(=O)c1ccc2nc(-c3ccc(C(=O)NCc4ccc(Cl)c(Cl)c4)cc3)[nH]c2c1`, the figures for the inhibition in assay [1], in assay [2] and in assay [3] were 3.81%, 3.6% and 3.51%, respectively.

With `CCOC(=O)c1ccc(N2CCCCC2)c(NC(=O)C(Cl)(Cl)Cl)c1`, the results for the inhibition in assay [1], in assay [2] and in assay [3] were -2.66%, -0.39% and -1.19%, respectively.

Take `Cc1ccccc1C1CCN(C2CCC(NC(=O)C3=Cc4cc(Cl)ccc4OC3)CC2)CC1` (stereo unspecified): the inhibition is -3.31% in assay [1], 2.37% in assay [2] and 1.59% in assay [3].

For `COc1ccc(-c2csc3nc(C)nc(Cl)c23)cc1OC`, the inhibition in assay [1] was -0.82%; in assay [2], 0.48%; in assay [3], 0.63%.

In the case of `CN1CCC(N(Cc2ccc(-c3ccc(C(F)(F)F)cc3)nc2)C(=O)Cn2c(CCc3cccc(F)c3F)cc(=O)c3ccccc32)CC1`, the inhibition in assay [1] stood at 6.73%; in assay [2] it was 6.06%; in assay [3], 7.68%.

For the molecule `CS(=O)(=O)CCNCc1nc(-c2ccc3c(Nc4ccc(F)c(O)c4)ccnc3c2)cs1`, the inhibition in assay [1] came out at 0.96%; in assay [2] it was 0.78%; in assay [3] it was 0.48%.

For `O=C(Cc1ccc(Cl)cc1)Nc1cc(Cl)ccc1Cn1cnc(N2CCNCC2)cc1=O`, the figures for the inhibition in assay [1], in assay [2] and in assay [3] were 3.22%, -0.28% and 2.2%, respectively.

Regarding `CC1CCCN(Cc2cc(Cl)cc(Cl)c2O)C1` (stereo unspecified), the results for the inhibition in assay [1], in assay [2] and in assay [3] were -1.08%, -0.95% and -1.76%, respectively.

Regarding `O=C(NCc1ccc(Cl)cc1)c1ccc(CN2CCCN(Cc3cccc(O)c3)CC2)cc1`, the inhibition in assay [1] came out at 0.86%; in assay [2], 0.62%; in assay [3], 2.04%.

With `O=C(Nc1cccc(CN2CCCN(Cc3ccsc3)CC2)c1)c1cc2ccccc2s1`, the inhibition was 1.11% in assay [1], 0.58% in assay [2] and -0.93% in assay [3].

For the molecule `Cc1nn(-c2ccccc2)c2c1C(c1ccc(C(C)C)cc1)N1C(=N2)N(Cc2ccccc2)c2ccccc21` (stereo unspecified), the inhibition was found to be 4.28% in assay [1], 2.86% in assay [2] and 1.85% in assay [3].

Take `COCCOc1nc(N)nc2ncc(Cc3cc(OC)ccc3OC)c(C)c12`: the inhibition in assay [1] is 0.79%; in assay [2] it was 0.23%; in assay [3], -1.06%.

Regarding `Cc1cc(=NN=Cc2ccc(Cl)cc2)c2ccc(F)cc2[nH]1`, the inhibition in assay [1] amounted to 2.07%; in assay [2] it was 2.71%; in assay [3] it was 1.54%.

Turning to `COc1ccc2ncc(Cl)c(CCN3CCC(NCc4ccc5c(n4)NC(=O)CO5)CC3)c2c1`, the inhibition in assay [1] was found to be 7.95%; in assay [2], 5.92%; in assay [3], 6.59%.

Take `O=C(c1cc(-c2ccccc2)n[nH]1)N1CCN(S(=O)(=O)c2ccc(Cl)s2)CC1`: the inhibition in assay [1] amounted to 4.06%; in assay [2], 1.3%; in assay [3], 2.66%.

As for `O=C(Nc1ccc(-c2nc3ccc(NC(=O)c4ccc(Br)cc4)cc3[nH]2)cc1)c1ccc(Br)cc1`, the inhibition in assay [1] is -0.81%; in assay [2], -0.68%; in assay [3], -2.77%.

For the molecule `Cc1nc(NCc2ccccc2)cc(NCC(O)c2ccc(O)cc2)n1` (stereo unspecified), the values for the inhibition in assay [1], in assay [2] and in assay [3] were 8.37%, 8.57% and 7.2%, respectively.

Regarding `Cc1noc(C)c1-c1cccc(CNCc2cccc(-c3ccc(-c4nc5cccc(C)c5[nH]4)cc3)c2)c1`, the inhibition in assay [1] was found to be 1.89%; in assay [2], 1.4%; in assay [3], 0.96%.

Take `FC(F)(F)COc1ccc(CNCCCCCCNCc2ccc(OCC(F)(F)F)c3ccccc23)c2ccccc12`: the inhibition in assay [1] amounted to 113%; in assay [2] it was 107%; in assay [3], 108%.

As for `O=C(NC1CCCc2ccccc21)[C@@H]1CCCN1C(=O)c1ccc(O)c(-c2ccc(Cl)c(Cl)c2)c1` (stereo partly specified), the inhibition in assay [1] was 0.06%; in assay [2], -0.61%; in assay [3], -0.01%.

`O=C(/C=C/c1ccc(Cl)c(Cl)c1)NCCCCCN1CCC(NC(=O)Nc2ccc3c(c2)OCO3)CC1`: the inhibition is 0.33% in assay [1], 2.53% in assay [2] and 4.27% in assay [3].

Take `CCCCCCc1c(C)nc2cc(OC)ccc2c1O`: the inhibition in assay [1] came to 3.2%; in assay [2] it was 5.49%; in assay [3] it was 2.87%.

As for `COc1cccc2c1CCN(CCN1CCC(CNC(=O)c3ccc(-c4ccc(C#N)cc4)cc3)CC1)C2`, the results for the inhibition in assay [1], in assay [2] and in assay [3] were 7.68%, 3.84% and 1.38%, respectively.

For the molecule `O=S(=O)(Nc1ccc(CCN2CCC(N3CCCCC3)CC2)cc1)c1ccccc1C(F)(F)F`, the inhibition in assay [1] is 13.5%; in assay [2], 13.4%; in assay [3], 11.3%.

Take `O=C(Nc1ccc(OC2CCN(Cc3ccc(F)cc3)C2)c(Cl)c1)c1ccco1` (stereo unspecified): the inhibition stood at 3.67% in assay [1], 3.44% in assay [2] and 3.01% in assay [3].

Turning to `COc1ccc(CC2(c3ccc(F)cc3)N=C(N)N(CCCc3ccc4c(c3)OCO4)C2=O)cc1` (stereo unspecified), the inhibition stood at 4% in assay [1], 5.58% in assay [2] and 5.39% in assay [3].

As to `N=C(N)c1cc(Cl)cc(NC(=O)Nc2cc(Cl)cc(C(=N)N)c2)c1`, the inhibition was found to be 2.37% in assay [1], 1.25% in assay [2] and 1.53% in assay [3].

For `CCc1ccc(C2CCN(CCCCNC(=O)c3ccc(-c4ccc(C#N)cc4)cc3)CC2)c(OCCO)c1`, the inhibition in assay [1] is 0.42%; in assay [2], 3.19%; in assay [3], 1.5%.

Take `COC(=O)C(C)(C)Cc1c(SC(C)(C)C)c2cc(C(C)C)ccc2n1Cc1ccc(Cl)cc1`: the inhibition is 2.2% in assay [1], 5.38% in assay [2] and -0.32% in assay [3].

As to `Cn1cncc1C(=O)Nc1cccc(-c2ccc(-c3nc4cc(F)ccc4[nH]3)cc2)c1`, the inhibition is 0% in assay [1], -0.68% in assay [2] and 3.3% in assay [3].

As for `Cc1cccc(CN2CCC(C(=O)Nc3ccc(-c4nc5ccccc5[nH]4)cc3)CC2)n1`, the inhibition in assay [1] amounted to 2.6%; in assay [2], 2.69%; in assay [3], 3.71%.

Broadly, the inhibition is the relative decrease from the control value, in per cent.

(Values after ChEMBL document CHEMBL3433997, “St. Jude Leishmania screening dataset” (2016).)
